In PubChem BioAssay AID1224921 (Broad Institute, 2016):
Among all 1,400 compounds or so, about 350 (25%) were called active. Inconclusive results (about 2%) are left out. The rule behind the calls is not given here. These entries were drawn from the full list. Potency and affinity values are given separately.

Assay: C. difficile growth inhibition, confirmation, 4-point retest (AID 1224921);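 note: plate controls were DMSO wells for no effect and levofloxacin 16 µg/mL wells for full effect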
Conditions: Clostridioides difficile clinical isolate growth, OD600, 24 h, hits give low values; at 30 µM unless noted

Max activity, inactive:
C[C@H]1CN([C@@H](C)CO)S(=O)(=O)c2ccc(C3=CCCCC3)cc2O[C@H]1CN(C)C(=O)C1CCCCC1 30.6%, C[C@@H]1CN([C@H](C)CO)C(=O)c2cc(Br)cnc2O[C@H]1CN(C)C(=O)c1ccccc1 -3.07% [at 8 µM], C[C@H]1CN([C@@H](C)CO)S(=O)(=O)c2ccc(C#CC3CCCCC3)cc2O[C@H]1CN(C)Cc1cccnc1 35.6%, CO[C@H]1CN(C)C(=O)c2cc(NC(=O)c3ccc(F)cc3)ccc2OC[C@@H](C)N(C(C)=O)C[C@H]1C -8.16% [at 1.95 µM], C[C@H](C(=O)N(C)C[C@H]1OCc2ccccc2-c2ccccc2C(=O)N([C@@H](C)CO)C[C@H]1C)c1ccccc1 18.3%, C[C@@H]1CN([C@H](C)CO)C(=O)c2cc(NC(=O)Nc3cccc4ccccc34)ccc2O[C@@H](C)CCCCO[C@H]1CN(C)S(=O)(=O)c1ccc(F)cc1 36.9%, C[C@@H]1CN([C@@H](C)CO)C(=O)Cc2cc(NC(=O)NC3CCCCC3)ccc2O[C@@H]1CN(C)S(=O)(=O)c1ccc(Cl)cc1 20.4%, C[C@@H]1CN([C@@H](C)CO)S(=O)(=O)c2ccc(C#CC3CC3)cc2O[C@H]1CN(C)Cc1cccnc1 34.2%, CCCNC(=O)N1C[C@H](C)[C@@H](OC)CN(C)C(=O)c2cc(NC(C)=O)ccc2OC[C@@H]1C -10.9% [at 1.95 µM], COc1ccc(NC(=O)N[C@@H]2C=C[C@H](CC(=O)NC3CCCCC3)O[C@@H]2CO)cc1 13.1% [at 1.95 µM], CCC(=O)N(C)C[C@@H]1Oc2cc(C#CCC3CCCC3)ccc2S(=O)(=O)N([C@@H](C)CO)C[C@H]1C 27.8%, O=C(C[C@H]1C=C[C@H](NC(=O)CCN2CCCCC2)[C@H](CO)O1)Nc1ccc(-c2ccccc2)cc1 11.2%, CCCC#Cc1ccc([C@@H]2[C@H](C#N)N(S(=O)(=O)c3cccc(F)c3)[C@H]2CO)cc1 21.1%, COc1ccc(NC(=O)N(C)C[C@@H]2Oc3ncc(-c4cccnc4)cc3C(=O)N([C@@H](C)CO)C[C@@H]2C)cc1 -18.5% [at 8 µM], CC(C)CC#Cc1ccc2c(c1)O[C@@H](CN(C)C(=O)c1ccccc1F)[C@@H](C)CN([C@@H](C)CO)S2(=O)=O 18%, O=C(C[C@H]1CC[C@H]2[C@@H](COC[C@@H](O)CN2Cc2cccc(Cl)c2)O1)NCC1CCCCC1 11.9% [at 8 µM], COc1ccccc1S(=O)(=O)N(C)C[C@H]1Oc2cc(C#CCC(C)C)ccc2S(=O)(=O)N([C@@H](C)CO)C[C@@H]1C 10.5%, C[C@H]1CN([C@@H](C)CO)S(=O)(=O)c2ccc(Br)cc2O[C@@H]1CN(C)Cc1cccc(F)c1 41.5%, C[C@H]1CN([C@@H](C)CO)C(=O)c2c(c3ccccc3n2C)-c2ccccc2CO[C@H]1CN(C)S(=O)(=O)CC(F)(F)F 14.7%, CCCC(=O)Nc1ccc2c(c1)OC[C@H](C)N(Cc1ccncc1)C[C@@H](C)[C@H](OC)CN(C)C2=O 14.3%, CCCN1C[C@@H](C)[C@@H](OC)CN(C)C(=O)c2cc(NC(=O)CC)ccc2OC[C@H]1C -7.79% [at 0.5 µM], CO[C@@H]1CN(C)C(=O)c2cc(NS(=O)(=O)c3cccc(F)c3)ccc2OC[C@@H](C)N(Cc2cc(F)ccc2F)C[C@@H]1C 14.2%, NC(=O)[C@@H]1[C@H]2C(=O)O[C@H](c3ccccc3)[C@H](c3ccccc3)N2[C@H](c2ccc(O)cc2)[C@@]12C(=O)Nc1ccc(C#CC3=CCCCC3)cc12 21.8%, CCCN1C[C@H](C)[C@@H](OC)CN(C)C(=O)c2ccc(NC(=O)Nc3c(C)noc3C)cc2OC[C@@H]1C 29.7%, C[C@@H]1CN([C@@H](C)CO)C(=O)c2ccccc2-c2ccccc2CO[C@H]1CN(C)C(=O)c1ccc(F)cc1 -6.68% [at 8 µM], C[C@@H]1CN([C@@H](C)CO)C(=O)Cc2cc(NC(=O)c3ccncc3)ccc2O[C@@H]1CN(C)Cc1ccc(-c2ccccc2)cc1 41.4%, N#C[C@H]1[C@@H](c2ccc(C#CC3CCCCC3)cc2)[C@@H](CO)N1C(=O)Cc1ccccn1 24.3% [at 0.5 µM], C[C@H](CO)N1C[C@H](C)[C@@H](CN(C)Cc2ccccc2)Oc2ccc(NS(C)(=O)=O)cc2CC1=O 28% [at 35 µM], CO[C@@H]1CN(C)C(=O)c2ccc(NC(=O)c3ccc(F)cc3)cc2OC[C@@H](C)N(C(=O)c2ccc(F)cc2)C[C@@H]1C -7.95% [at 0.5 µM], C[C@@H](NC(=O)C[C@H]1C=C[C@H](NC(=O)C2CCC2)[C@@H](CO)O1)c1ccccc1 -13.6% [at 0.5 µM], CCC(=O)N1C[C@H](C)[C@H](OC)CN(C)C(=O)c2cc(NS(=O)(=O)CC)ccc2OC[C@H]1C -9.49% [at 1.95 µM], C[C@H]1CN([C@@H](C)CO)S(=O)(=O)c2ccc(C#CC3CC3)cc2O[C@@H]1CN(C)Cc1ccncc1 47%, C[C@@H]1CN([C@@H](C)CO)C(=O)c2c(c3ccccc3n2C)-c2ccccc2CO[C@@H]1CN(C)Cc1cccc(C(=O)O)c1 -12.2% [at 8 µM], Cc1ccc(F)cc1S(=O)(=O)N[C@H]1CCN(Cc2ccc(OC(C)C)cc2)C1 21.6%, COc1ccc(CN(C)C[C@H]2Oc3c(NC(=O)Nc4ccc(C(F)(F)F)cc4)cccc3C(=O)N([C@@H](C)CO)C[C@@H]2C)cc1 32.3% [at 8 µM], COc1ccc(CN(C)C[C@@H]2Oc3c(NC(=O)Nc4ccc(C(F)(F)F)cc4)cccc3C(=O)N([C@@H](C)CO)C[C@H]2C)cc1 38%, COc1cccc(S(=O)(=O)N[C@@H]2CC[C@H](CCN)O[C@@H]2CO)c1 -11.8% [at 1.95 µM], CNC[C@@H]1Oc2cc(C#CCC3CCCC3)ccc2S(=O)(=O)N([C@H](C)CO)C[C@H]1C 18.8% [at 8 µM], CCS(=O)(=O)Nc1ccc2c(c1)C(=O)N(C)C[C@H](OC)[C@H](C)CN(C)[C@H](C)CO2 -7.51% [at 1.95 µM], CCCC#Cc1ccc2c(c1)O[C@H](CN(C)Cc1ccncc1)[C@@H](C)CN([C@@H](C)CO)S2(=O)=O 18.4%, CO[C@@H]1CN(C)C(=O)c2ccc(NC(=O)C3CCC3)cc2OC[C@@H](C)N(S(=O)(=O)c2ccc(Cl)cc2)C[C@H]1C -9.7% [at 2.1 µM], C[C@H](CO)N1C[C@H](C)[C@@H](CN(C)C(=O)Nc2ccc3c(c2)OCO3)Oc2cc(C#Cc3cccnc3)ccc2S1(=O)=O -15.3% [at 8 µM], O=C(N[C@H]1CC[C@@H](CCNS(=O)(=O)Cc2ccccc2)O[C@@H]1CO)c1ccc2c(c1)OCO2 16.7%, CN(C)C(=O)C[C@@H]1CC[C@H](NC(=O)c2ccc(F)cc2)[C@H](CO)O1 -7.24% [at 1.95 µM], C[C@@H](NC(=O)C[C@@H]1C=C[C@@H](NC(=O)C2CCC2)[C@H](CO)O1)c1ccccc1 -14.9%, COc1ccc(C(=O)Nc2ccc3c(c2)OC[C@@H](C)N(C(=O)C2CC2)C[C@@H](C)[C@H](OC)CN(C)C3=O)cc1 3.99% [at 35 µM], CO[C@H]1CN(C)C(=O)c2ccc(NC(=O)c3ccccc3F)cc2OC[C@H](C)N(CC2CC2)C[C@H]1C -14.6% [at 1.95 µM], C[C@@H]1CN([C@@H](C)CO)C(=O)Cc2cc(NS(C)(=O)=O)ccc2O[C@@H]1CN(C)Cc1ccc(-c2ccccc2)cc1 21.7%, CNC[C@@H]1Oc2cc(-c3ccccc3F)ccc2S(=O)(=O)N([C@H](C)CO)C[C@H]1C 24.6%, CN(C)C(=O)C[C@@H]1CC[C@H](NC(=O)c2ccc(F)cc2)[C@@H](CO)O1 5.78% [at 8 µM], O=C(Cc1ccncc1)NCC[C@H]1CC[C@H](NC(=O)C2CCC2)[C@H](CO)O1 -8.69% [at 1.95 µM], O=C(Cc1ccncc1)NCC[C@@H]1CC[C@H](NC(=O)C2CCC2)[C@@H](CO)O1 -11.9% [at 0.5 µM], O=C(Cc1ccncc1)NCC[C@H]1CC[C@H](NC(=O)C2CCC2)[C@@H](CO)O1 -8.1% [at 35 µM], COc1ccc(-c2ccc3c(c2)O[C@H](CN(C)Cc2cccnc2)[C@@H](C)CN([C@H](C)CO)S3(=O)=O)cc1 25.8%, C[C@@H]1CN([C@H](C)CO)C(=O)Cc2cc(NC(=O)c3ccncc3)ccc2O[C@H]1CN(C)Cc1ccc(Cl)c(Cl)c1 5.9% [at 35 µM], O=C(N[C@@H]1C=C[C@H](CC(=O)N2CCOCC2)O[C@@H]1CO)c1cccc(F)c1 9.1% [at 8 µM], CCCC(=O)Nc1ccc2c(c1)C(=O)N(C)C[C@H](OC)[C@@H](C)CN(CC1CCOCC1)[C@H](C)CO2 -10.3%, O=C(C[C@H]1C[C@H]2c3cc(NS(=O)(=O)c4ccc(F)cc4)ccc3O[C@H]2[C@H](CO)O1)NCc1ccc(-c2ccccc2)cc1 -6.35% [at 1.95 µM]
